Many of the other results were omitted from the sample, so hits are more common in it than they were.
KDM5B inhibitor: blocks human KDM5B histone demethylase activity; KDM5B demethylase, FDH-coupled NADH fluorescence (FDH is formaldehyde dehydrogenase); Potency, µM (doses to about 57.7 µM), actives largely listed as inhibitors; actives 2.6% (n = 220,000); AID 1347165; active means well fitted inhibition curve with a large enough effect; further: 0% is about no effect; nearly all actives have a fitted effect of over 70% in size
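Measured: NADH fluorescence change, 30 min, RT. System: KDM5BΔAP 200 nM final, H3K4me3 peptide, α-KG, Fe(II), ascorbate, NAD⁺ plus FDH, pH 7.5 HEPES. Compounds: titrated, 10 min pre-incubation with enzyme.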
Active calls of the source: *; i = inactive. Potency means the concentration at half of the fitted maximal effect.

SMILES | KDM5B inhibitor
CCNC(=O)N[C@@H]1C=C[C@@H](c2c(C)nn(-c3ccc(C(C)C)cc3)c2C)C1 | i
NC(=O)C1CCN(c2cc(-c3noc([C@@H]4CCCN4Cc4ccncc4)n3)ccn2)CC1 | 32µM*
CCN(CC)S(=O)(=O)c1nc(C)c(Cl)c(C)c1C#N | i
NC(=O)COc1cccc(C(=O)N2CCC3(CC2)OCCCC3O)c1 (configuration not stated) | i
Cc1ccc(C(=O)N2CCCC3(C2)NC(=O)N(Cc2ccccc2)C3=O)cc1 (configuration not stated) | i
COC(=O)c1cnn(-c2ccc(C(=O)Nc3ccc(Br)cc3F)cc2)c1N | i
Cc1oc(-c2ccc(OC(C)C)cc2)nc1Cn1ccn2nc3c(c2c1=O)CCCC3 | 28µM*
CC(C)NC(=O)NC(=O)CSc1nc2ccccc2c(=O)n1C1CC1 | i
c1ccc2c(c1)Sc1ccccc1S2 | i
Cc1ccc(C)c(CN2CCN(c3nc4c(c(=O)[nH]c(=O)n4C)n3Cc3ccccc3F)CC2)c1 | i
Cc1ccc(/C=N/Nc2ccc(S(N)(=O)=O)cc2[N+](=O)[O-])s1 | i
COc1ccc2[nH]c3c(c2c1)CCNC31CCN(C(=O)C2CCOCC2)CC1 | 22µM*
COCCC(=O)N1CCCn2cc(-c3cccc(C#N)c3)nc21 | 22µM*
CC1(CNc2ccccc2)COc2ccc(C(=O)NCCOc3ccccc3)cc2N1 (configuration not stated) | 28µM*
COC1CCC12CCN(C(=O)c1cccs1)CC2 (configuration not stated) | i
O=C(c1nn(Cc2ccccc2)c(=O)c2ccccc12)N1CCN(c2ccccc2O)CC1 | i
COc1ccccc1-c1cnc(NC(=O)c2ccc(F)c(Cl)c2)c2c1CCO2 | i
O=C(NCCN1CCOCC1)c1ccc(-c2ccc(N3CCCCCC3)nc2)cc1 | 28µM*
Cc1ccc(-c2c(NC(=O)c3ccco3)n(-c3ccc(C)cc3)nc(C)c2=O)cc1 | i
Cc1cc(C)cc(C(=O)NC2CCN(c3cnn(CC4CC4)c(=O)c3)CC2)c1 | i
CC1(C(=O)N2CCCC2)CCCc2cnc(Nc3ccccc3)nc21 (configuration not stated) | i
Cc1noc(-c2cccn3c(CNC(=O)c4ccccc4)nnc23)n1 | 28µM*
O=C1NCCCc2[nH]c(-c3cnn(-c4cccc(F)c4)c3)nc21 | 28µM*
Cc1ccc(CNC(=O)c2ccc3c(c2)CN(C2CCC2)CCO3)cc1 | i
Cc1ccc(NC(=O)c2cc3ncccn3n2)cc1C | i
SMILES | KDM5B inhibitor
COc1ccc(C(C)=O)cc1COC(=O)c1cc(Br)ccc1Cl | i
O=c1cc(CN2CCN(CCO)CC2)c2cc(O)ccc2o1 | i
COc1ccc(-c2nc3c(c(=O)[nH]2)CCN(S(=O)(=O)c2cccs2)C3)cc1 | 20µM*
Cc1ccc([N+](=O)[O-])cc1C#Cc1ccccc1 | i
CC1CCCN(c2ccc(C=O)cc2)C1 (configuration not stated) | i
CCOc1ccc(C(=O)N2CCC3(CC2)C(=O)N(C)c2ccccc23)cc1OCC | i
c1ccc(-c2ccc(CN3CCNCC3)s2)cc1 | i
Cc1ccc(Nc2nc(C(N)=O)c(NC(=O)CC34CC5CC(CC(C5)C3)C4)s2)cc1 | i
O=c1cc(-c2ccncc2)oc2c(-c3ccccc3O)nccc12 | i
CCc1ccc(-n2nc(C)c3c(C(=O)N4CCN(c5ccccc5)CC4)cc(C)nc32)cc1 | i
O=C(c1cc[nH]c(=O)c1)N1C[C@@H](COCC2CC2)[C@H](c2ccccn2)C1 | 28µM*
COc1ccc(-c2cnc(C)o2)cc1S(=O)(=O)Nc1ccc(F)c(F)c1 | i
N#Cc1cccnc1N1CCC(NC(=O)c2ccc3nccn3c2)CC1 | i
O=C(O)C[C@@H]1CCN(C(=O)Nc2ccc(C(F)(F)F)cc2)C[C@@H]1CCN1C[C@@H]2C[C@H](C1)c1cccc(=O)n1C2 | i
Cc1cnc(CCNC(=O)C2CC2)n1CC1CC1 | i
O=C(Nc1cccc2[nH]ccc12)C(=O)NC(c1ccccc1)c1ccccc1 | i
O=C(O)C1c2nc[nH]c2CCN1C(=O)CCN1CCCCC1 (configuration not stated) | i
CN1CC2(CCCN(Cc3ccc(-c4ccccn4)cc3)C2)OC1=O (configuration not stated) | i
O=C1CC2CCCC(C1)N2C(=O)c1ccccc1 | i
Cn1nc(C(=O)Nc2ccccc2C(=O)NCC(F)(F)F)c2ccccc2c1=O | i
Cc1ccc(CNC(=O)c2cc(-c3cc(C)cc(C)c3O)n[nH]2)cc1 | i
CN1CC(=O)N(c2ccccc2F)Cc2c(NCCCc3ccccc3)ncnc21 | i
O=C1CCCC2=C1C(c1ccccc1)CC(=O)N2c1ccccc1F (configuration not stated) | i
CN(C)c1ccc(C(=O)N2CCN(S(C)(=O)=O)[C@H](C(=O)N[C@H](Cc3c[nH]c4ccccc34)C(N)=O)C2)cc1 | i
Cc1ccc(NC(=O)c2cc3n(n2)CC(c2ccc(Cl)cc2)OC3)cc1 (configuration not stated) | 20µM*
SMILES | KDM5B inhibitor
CC(CCc1ccccc1)NC(=O)C12CC3CC(CC(C3)C1)C2 (configuration not stated) | i
CSc1ccc(/C=C/C(=O)c2ccc(Cl)c(Cl)c2Cl)cc1 | i
CN(C)C(=O)c1ccn2nccc2c1 | 32µM*
Cc1cc(-c2cc3c(cn2)CN(Cc2ccccc2F)CCN3)ccn1 | 35µM*
COc1ccc(CNC(=O)c2cc(-c3ccc(C)c(C)c3)n[nH]2)cc1 | i
Cc1ccc(S(=O)(=O)Nc2ccccc2SCc2cc(=O)n3cc(Cl)ccc3n2)cc1 | i
CNC(=O)N1CCC(C2CCN(C(=O)CCCc3ccccc3)C2)CC1 (configuration not stated) | i
O=C(Oc1ccc2c(-c3cc4cc(Br)ccc4oc3=O)cc(=O)oc2c1)N1CCOCC1 | i
O=C(c1ccco1)N1CCN(C(=O)c2cc(=O)c3cc(Cl)ccc3o2)CC1 | i
CCCOc1ccc(C(=O)NCC2CCCO2)cc1Br (configuration not stated) | i
COc1ccc(CCc2nc3nccc(-c4ccccn4)n3n2)cc1 | i
Cn1c(=O)c2c(n3ncnc13)NC(=O)CC2c1cccc(F)c1 (configuration not stated) | i
O=C(O)CCn1ncc2cc(OCC3CCN(C(=O)COc4ccccc4)CC3)ccc21 | i
CC(=O)N1CCN([C@H]2[C@@H]3OC[C@@H](O3)[C@@H](NCc3ccco3)[C@@H]2O)CC1 | i
COc1ccc(NC(=O)N2CCC3(CCNCC3)C2)cc1 | i
CCS(=O)(=O)N1CC(=O)N(c2ccc(C(C)C)cc2)C(C)(C(=O)NCc2ccc(F)cc2)C1 (configuration not stated) | i
Cc1nc(-c2ccc(OC3CCN(C(=O)Nc4ccccc4)C3)cc2)no1 (configuration not stated) | i
O=C(O)c1cncc(C(=O)O)c1 | i
O=C(NCCc1cccc(F)c1)C1CC(=O)N(c2n[nH]c3ccccc23)C1 (configuration not stated) | 22µM*

Screens from PubChem.
